{"source": "PubChem BioAssay AID2315", "about": "(National Center for Advancing Translational Sciences (NCATS), 2010)", "note": "The whole screen tested about 290,000 compounds, of which about 27,000 (9.3%) were called active. The sample holds actives, similar compounds and a random draw of the others, so the mix is not that of the screen. Rule as the data show it: active = inhibition mostly above about 28% (no sharp cut-off); inactive = mostly below about 43%.", "data": [{"assay": "A qHTS for Small Molecule Inhibitors of Shiga Toxin; also: 0% is about no effect", "conditions": "Vero cells, Shiga toxin protein synthesis inhibition reporter; at 38.7 µM, stronger effect = higher value", "values": [{"smiles": "O=C(O)Cc1ccc(NC(=O)Nc2cccc3ccccc23)cc1", "inhibition": "-1.4% (inactive)"}, {"smiles": "Cc1ccccc1N1CCN(CCCN2C(=O)C3CCCCN3C2=O)CC1", "note": "(centres undefined)", "inhibition": "-5.61% (inactive)"}, {"smiles": "COCCNc1nc(-n2nc(C)cc2C)nc2sc3c(c12)CCCC3", "inhibition": "51.2% (active)"}, {"smiles": "COc1ccccc1C(=O)N1C(CC(=O)Nc2ccccc2C)C(=O)NC2CCCCC21", "note": "(centres undefined)", "inhibition": "-1.4% (inactive)"}, {"smiles": "COc1ccc(-c2cc(C(=O)NCCCn3ccnc3)no2)cc1", "inhibition": "46.8% (inactive)"}, {"smiles": "Cc1ccc(CNS(=O)(=O)c2ccc3c(c2)N(C)CCO3)cc1", "inhibition": "-2.13% (inactive)"}, {"smiles": "CCC(CC)NC(=O)CSc1nnc(-c2c[nH]c3ccccc23)o1", "inhibition": "-14.4% (inactive)"}, {"smiles": "C#CCSc1nnc(-c2sc3ccccc3c2Cl)o1", "inhibition": "89.1% (active)"}, {"smiles": "Cc1nn(Cc2ccccc2Cl)c(Cl)c1C(=O)OC(C(=O)NC(N)=O)C(C)C", "note": "(centres undefined)", "inhibition": "8.84% (inactive)"}, {"smiles": "COc1ccc(CCNC(=O)CCNS(=O)(=O)c2cc(Br)cnc2N)cc1OC", "inhibition": "-6.21% (inactive)"}, {"smiles": "Cc1ccccc1CSc1nnc(-c2cccnc2)n1N", "inhibition": "47.7% (active)"}, {"smiles": "O=C(Nc1ccc(F)cc1)c1ccc(S(=O)(=O)NCc2cccnc2)cc1", "inhibition": "27.5% (inactive)"}, {"smiles": "O=[N+]([O-])c1ccc(NC(=S)N2CCN(c3ccccn3)CC2)cc1", "inhibition": "-11.7% (inactive)"}, {"smiles": "c1ccc(-n2ncc3c2ncn2c(C4CCCCC4)nnc32)cc1", "inhibition": "11.5% (inactive)"}, {"smiles": "COc1ccc(-c2nc(CS(=O)(=O)CC(=O)NCc3cccc(Br)c3)c(C)o2)cc1", "inhibition": "4.36% (inactive)"}, {"smiles": "CCOC(=O)CSc1nnc(CNc2nc(-c3ccccc3)cs2)n1C", "inhibition": "9.53% (inactive)"}, {"smiles": "Cc1ccc2nc(-c3ccncc3)cc(C(=O)Nc3ccc4c(c3)OCCO4)c2c1", "inhibition": "9.13% (inactive)"}, {"smiles": "CCOc1ccc(N(C)S(=O)(=O)c2cnc[nH]2)cc1", "inhibition": "10.4% (inactive)"}, {"smiles": "CC(C)(C)NC(=O)C(c1ccc(Cl)cc1)N(CCO)C(=O)c1snc(C(N)=O)c1N", "note": "(centres undefined)", "inhibition": "-5.05% (inactive)"}, {"smiles": "COc1ccc(CC(=O)NC2CCSc3ccccc32)cc1OC", "note": "(centres undefined)", "inhibition": "-2.96% (inactive)"}, {"smiles": "Cc1c(C)c(C)c(S(=O)(=O)N2CCC3(CC2)OCCO3)c(C)c1C", "inhibition": "-4.05% (inactive)"}, {"smiles": "O=C(NNC(=O)c1cccnc1)Nc1ccccc1", "inhibition": "2.5% (inactive)"}, {"smiles": "CCOc1ccc(S(=O)(=O)Nc2ccc(OC)nc2)cc1", "inhibition": "33.9% (inactive)"}, {"smiles": "CSc1ccc(S(=O)(=O)N2CCC(C(=O)NCc3ccncc3)CC2)cc1", "inhibition": "-6.82% (inactive)"}, {"smiles": "O=C(NC1Cc2ccccc2C1)c1cc(COc2cccc(C(F)(F)F)c2)on1", "inhibition": "-0.154% (inactive)"}, {"smiles": "O=C(c1cc(-c2cccc(O)c2)on1)N1CCc2ccccc2C1", "inhibition": "35.6% (active)"}, {"smiles": "Cc1snc(SCc2c(F)cccc2Cl)c1C#N", "inhibition": "-6.99% (inactive)"}, {"smiles": "COc1ccc(C2(C)NC(=O)N(CC(=O)c3ccc4c(c3)OCO4)C2=O)cc1", "note": "(centres undefined)", "inhibition": "20.5% (inactive)"}, {"smiles": "CN(Cc1ccccc1Cl)C(=O)C1CCC(=O)N(CCc2cccc(F)c2)C1", "note": "(centres undefined)", "inhibition": "2.46% (inactive)"}, {"smiles": "O=C(Nc1ccccc1C(=O)NCC1CCCO1)c1ccccc1F", "note": "(centres undefined)", "inhibition": "17.2% (inactive)"}, {"smiles": "O=C(CC(NC(=O)c1ccccc1)c1ccccc1)Nc1ccc(F)c(F)c1", "note": "(centres undefined)", "inhibition": "12.4% (inactive)"}, {"smiles": "Cc1ccc(-c2cn3cc([N+](=O)[O-])ccc3n2)cc1", "inhibition": "190% (active)"}, {"smiles": "CC(C)Oc1ccc(/C=N/NC(=O)c2nnn(-c3nonc3N)c2CN(C)C2CCCCC2)cc1", "inhibition": "-5.14% (inactive)"}, {"smiles": "COc1cccc(NC(=O)[C@H](Cc2c[nH]c3ccccc23)NC(=O)[C@@H]2Cc3ccccc3CN2)c1", "inhibition": "9.71% (inactive)"}, {"smiles": "COc1ccc(Nc2nnc(C)c3ccccc23)cc1", "inhibition": "106% (active)"}, {"smiles": "CN(Cc1ccccc1)C(=O)c1cccc(C(=O)N(C)Cc2ccccc2)c1", "inhibition": "-2.11% (inactive)"}, {"smiles": "O=C(Nc1ccc(S(=O)(=O)N2CCCCCC2)cc1)c1c(F)cccc1F", "inhibition": "22.1% (inactive)"}, {"smiles": "COc1ccc(Cn2c(-c3ccc(Cl)cc3)c[n+]3ccccc23)cc1", "inhibition": "96.6% (active)"}, {"smiles": "CC(CC(=O)N1CCN(S(=O)(=O)c2ccccc2)CC1)n1cncn1", "note": "(centres undefined)", "inhibition": "-9.3% (inactive)"}, {"smiles": "O=C(NCC(=O)N1CCN(c2ncc(C(F)(F)F)cc2Cl)CC1)c1ccc(Br)o1", "inhibition": "-3.85% (inactive)"}, {"smiles": "Cc1ccc(CNC(=O)c2ccc(CS(=O)Cc3cccc(Cl)c3)o2)cc1", "note": "(centres undefined)", "inhibition": "-5.59% (inactive)"}, {"smiles": "COc1ccc(NC(=O)c2cccc3c2C(=O)N(CC2CCCO2)C3)cc1OC", "note": "(centres undefined)", "inhibition": "3.68% (inactive)"}, {"smiles": "Cc1nn2c(c1-c1ccccc1)N=C(c1ccco1)CC2c1ccccc1", "note": "(centres undefined)", "inhibition": "103% (active)"}, {"smiles": "NC(=O)c1sc2nc3c(c(-c4ccccc4)c2c1N)CCC3", "inhibition": "-11.8% (inactive)"}, {"smiles": "CCOC(=O)c1cccc(NC(=O)CN2C(=O)C3CC=CCC3C2=O)c1", "note": "(centres undefined)", "inhibition": "-2.13% (inactive)"}, {"smiles": "CC(=O)c1ccc(NC(=O)c2ccc3c(Cl)c4c(nc3c2)CCCC4)cc1", "inhibition": "-8.45% (inactive)"}, {"smiles": "O=C(NC(=S)Nc1ccc(NC(=O)c2cccs2)cc1)c1ccc([N+](=O)[O-])cc1", "inhibition": "36.1% (inactive)"}, {"smiles": "Cc1noc(NS(=O)(=O)c2ccc(NC(=O)c3oc4ccc(F)cc4c3C)cc2)c1C", "inhibition": "-2.45% (inactive)"}, {"smiles": "Cc1ccccc1NC(=O)CCNS(=O)(=O)c1ccc2[nH]c(=O)oc2c1", "inhibition": "-2.35% (inactive)"}, {"smiles": "O=C(COC(=O)c1cccc(Br)c1)Nc1cccc2c1C(=O)c1ccccc1C2=O", "inhibition": "31.4% (active)"}, {"smiles": "Cc1cccc(C(=O)OCC(=O)Nc2ccc(F)cc2)c1", "inhibition": "27.4% (inactive)"}, {"smiles": "CCOc1ccc(C(=O)Nc2cc(OC)ccc2OC)cc1", "inhibition": "25.5% (inactive)"}, {"smiles": "COc1ccc(CCNC(=O)c2ccccc2OCc2ccccc2)cc1", "inhibition": "14.7% (inactive)"}, {"smiles": "COc1ccc(N2CCN(C(=O)CN3C(=O)COc4ccccc43)CC2)cc1", "inhibition": "23.1% (inactive)"}, {"smiles": "O=C(c1ccc(Cn2cc([N+](=O)[O-])cn2)o1)N1CCCC1", "inhibition": "-5.81% (inactive)"}, {"smiles": "COc1ccc(C)cc1S(=O)(=O)N1CCN(S(=O)(=O)c2cc(C(=O)O)ccc2C)CC1", "inhibition": "-1.74% (inactive)"}, {"smiles": "O=C(Nc1ccc(N2CCOCC2)nc1)c1c(F)cccc1F", "inhibition": "55.5% (active)"}, {"smiles": "Cc1cccc(C)c1NC(=O)N1CC(C)OC(C)C1", "note": "(centres undefined)", "inhibition": "-12.3% (inactive)"}, {"smiles": "CCOC(=O)c1cccc(NS(=O)(=O)c2c(C(=O)N3CCCCCC3)c(C)n(C)c2C)c1", "inhibition": "-9.67% (inactive)"}, {"smiles": "COc1ccc(CCNS(=O)(=O)c2cccc([N+](=O)[O-])c2)cc1", "inhibition": "-8.39% (inactive)"}, {"smiles": "Cc1nc2ccc(N3CCN(C)CC3)cc2nc1C", "inhibition": "41.4% (active)"}, {"smiles": "CCc1ccc2c(c1)C(c1ccc([N+](=O)[O-])cc1)=NNC(c1ccccc1)=N2", "inhibition": "31.4% (inactive)"}, {"smiles": "CCCN(CCC)c1ccc(C(O)c2nnc(-c3ccccc3)o2)cc1", "note": "(centres undefined)", "inhibition": "29.6% (inactive)"}, {"smiles": "O=C(c1ccc(F)cc1)n1cc(C(=S)N2CCOCC2)c2ccccc21", "inhibition": "-2.34% (inactive)"}, {"smiles": "Cc1c(CN2CC[C@@H](N3CCN(c4ccccn4)CC3)[C@H](O)C2)[nH]c2ccc(F)cc12", "inhibition": "-5.39% (inactive)"}, {"smiles": "Cc1cccc(C)c1Nc1nnc(SCC(=O)Nc2sccc2C#N)s1", "inhibition": "-3.87% (inactive)"}, {"smiles": "O=C1CCN(CCCc2ccccc2)CCN1CCO", "inhibition": "-7.2% (inactive)"}, {"smiles": "Cc1c(C(=O)OC(C)C)sc(NC(=O)c2cccnc2)c1C#N", "inhibition": "30.6% (inactive)"}, {"smiles": "O=C(Nc1ccc2oc(-c3ccc4ccccc4c3)nc2c1)c1cccs1", "inhibition": "80.9% (active)"}, {"smiles": "Cc1coc2c1c(C)cc1oc(=O)c(CC(=O)NCC(=O)N[C@H](C(=O)O)C(C)C)c(C)c12", "inhibition": "-15% (inactive)"}, {"smiles": "Cn1c(SCc2ccc(F)cc2)nnc1-c1ccncc1", "inhibition": "3.38% (inactive)"}, {"smiles": "Cc1cccc(C(=O)Nc2ccc(Oc3cnccn3)cc2)c1", "inhibition": "57.2% (active)"}, {"smiles": "C=CCNC(=S)/N=c1/ccccn1Cc1ccccc1", "inhibition": "2.67% (inactive)"}, {"smiles": "CC(C)(C)c1ccc(CN2C(=O)c3ccccc3S2(=O)=O)cc1", "inhibition": "32.5% (inactive)"}, {"smiles": "Cc1ccccc1OCC(=O)NNC(=O)c1cc(S(=O)(=O)N(C)C)ccc1N1CCCC1", "inhibition": "-3.25% (inactive)"}, {"smiles": "Cc1ccccc1CNC(=O)CCC(=O)N1Cc2ccccc2Oc2ncccc21", "inhibition": "13.6% (inactive)"}, {"smiles": "CCOC(=O)c1ccc(NC(=S)Nc2cc(C)cc(C)n2)cc1", "inhibition": "-12.4% (inactive)"}, {"smiles": "Cc1ccc(CS(=O)(=O)CCC(=O)NCc2ccc(F)cc2)cc1", "inhibition": "-8.45% (inactive)"}, {"smiles": "CCN(CC)c1ccc(/C=N/Nc2nc(C)cc(C)n2)c(O)c1", "inhibition": "28.1% (active)"}, {"smiles": "COc1ccc(C)cc1Nc1nc(C)nc2c1oc1ccccc12", "inhibition": "2.95% (inactive)"}, {"smiles": "COCCNC(=O)CCCN1C(=O)c2ccccc2Sc2ncccc21", "inhibition": "-19.8% (inactive)"}, {"smiles": "O=C(c1ccccc1)N1CCN(C(=O)N2CCCCC2)CC1", "inhibition": "-25.1% (inactive)"}, {"smiles": "CCC(=O)NC(=S)Nc1ccc(NC(=O)c2ccco2)c(Cl)c1", "inhibition": "46.1% (inactive)"}, {"smiles": "CCCCN1C(=O)/C(=C2/Sc3ccc(Cl)cc3N2CC)SC1=S", "inhibition": "1.9% (inactive)"}, {"smiles": "O=S(=O)(c1ccc(Cl)s1)N1CCC2(CC1)OCCO2", "inhibition": "6.74% (inactive)"}, {"smiles": "O=C(O)c1ccc(/C=C2\\SC(=S)N(NC(=O)c3ccc(Br)cc3)C2=O)cc1", "inhibition": "-9.68% (inactive)"}, {"smiles": "CCCN1CCC(=O)N(C(CSc2ccc(OC)cc2)Cc2ccccc2)CC1", "note": "(centres undefined)", "inhibition": "-5.53% (inactive)"}, {"smiles": "S=c1[nH]nc(CSCc2ccc(Cl)cc2Cl)n1-c1ccccc1", "inhibition": "-6.51% (inactive)"}, {"smiles": "COc1ccc(/C(N)=N/OC(=O)Cc2ccccc2)cc1", "inhibition": "90% (active)"}, {"smiles": "COc1ccccc1/C=C1\\SC(=O)N(CCC(=O)N(C)C2CCS(=O)(=O)C2)C1=O", "note": "(centres undefined)", "inhibition": "18.1% (inactive)"}, {"smiles": "CCOC(=O)/C(C#N)=C/c1ccc(OCC(=O)Nc2ccccc2)c(OC)c1", "inhibition": "70.9% (active)"}, {"smiles": "CCCCN(C)CCNC(=O)C1CCCN(S(=O)(=O)c2cccc3nsnc23)C1", "note": "(centres undefined)", "inhibition": "-5.4% (inactive)"}, {"smiles": "COCCCNC(=O)COc1cc(C)c(Cl)c(C)c1", "inhibition": "-11.4% (inactive)"}, {"smiles": "Cc1c(C(=O)N2CCOCC2)[nH]c2ccc(OCc3ccccc3)cc12", "inhibition": "5.47% (inactive)"}]}]}
